Experimental data reported in the supplement of paper PMC10849652.
Of roughly 8,800 targets only a part is listed; those with a hit were picked by preference. About 0.5% of all pairs of compound and target were hits.

Columns and labels:
Assay in all cases: log2 fold change, soluble protein after heating vs DMSO (PISA); higher = thermal stabilisation; K562 lysate, 10 uM; active = over 0.2 and 3.5 SD of the protein, either way, in both replicates (recomputed)
lapatinib = compound: CS(=O)(=O)CCNCc1ccc(-c2ccc3ncnc(Nc4ccc(OCc5cccc(F)c5)c(Cl)c4)c3c2)o1 [lapatinib]
How it was run: (§1)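 Pellets of K562 cells were dounce-homogenised in PBS pH 7.4 with 1 mM MgCl2, and the crude extract was held at 1 mg/mL protein for a 30 min treatment with 10 μM compound. Aliquots were heated for 3 min over 48°C-58°C and pooled before NP-40 was added to 0.5% at 4°C. The supernatant from 21,000xg for 90 min was quantified by TMTpro 16plex LC-MS/MS with channel sums equalised. Values are reported from duplicates as log-two fold change in thermal stability relative to solvent controls.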

crizotinib = compound: C[C@@H](Oc1cc(-c2cnn(C3CCNCC3)c2)cnc1N)c1c(Cl)ccc(F)c1Cl [crizotinib]
How it was run: as §1

[1] = compound: C[C@H](C1=CC=C(C=C1)C(=O)NC2=C3C=CNC3=NC=C2)N
How it was run: as §1

duvelisib = compound: C[C@H](Nc1ncnc2nc[nH]c12)c1cc2cccc(Cl)c2c(=O)n1-c1ccccc1 [duvelisib]
How it was run: as §1

gandotinib = compound: Cc1cc(Nc2cc(CN3CCOCC3)c3nc(C)c(Cc4ccc(Cl)cc4F)n3n2)n[nH]1 [gandotinib]
How it was run: as §1

doramapimod = compound: Cc1ccc(-n2nc(C(C)(C)C)cc2NC(=O)Nc2ccc(OCCN3CCOCC3)c3ccccc23)cc1 [doramapimod]
How it was run: as §1

[2] = compound: Cc1cccc(CC(=O)N2CCc3c2ccc(-c2cn(C)c4ncnc(N)c24)c3F)n1
How it was run: as §1

nilotinib = compound: Cc1cn(-c2cc(NC(=O)c3ccc(C)c(Nc4nccc(-c5cccnc5)n4)c3)cc(C(F)(F)F)c2)cn1 [nilotinib]
How it was run: as §1

[3] = compound: Cc1nc(Nc2n[nH]c3c2CN(C(=O)N[C@H](CN(C)C)c2ccccc2)C3(C)C)c2sccc2n1
How it was run: as §1

dasatinib = compound: Cc1nc(Nc2ncc(C(=O)Nc3c(C)cccc3Cl)s2)cc(N2CCN(CCO)CC2)n1 [dasatinib]
How it was run: as §1

[4] = compound: Cc1ncc(-c2ccnc(Nc3ccc(S(C)(=O)=O)cc3)n2)n1C(C)C
How it was run: as §1

[5] = compound: Cn1cc(-c2ccc3c(c2)CCN3C(=O)Cc2cccc(C(F)(F)F)c2)c2c(N)ncnc21
How it was run: as §1

quisinostat = compound: Cn1cc(CNCC2CCN(c3ncc(C(=O)NO)cn3)CC2)c2ccccc21 [quisinostat]
How it was run: as §1

tipifarnib = compound: Cn1cncc1[C@@](N)(c1ccc(Cl)cc1)c1ccc2c(c1)c(-c1cccc(Cl)c1)cc(=O)n2C [tipifarnib]
How it was run: as §1

[6] = compound: NC(=O)Nc1cc(-c2cccc(F)c2)sc1C(=O)N[C@H]1CCCNC1
How it was run: as §1

[7] = compound: NC(=O)c1cnc(N[C@@H]2CCCC[C@@H]2N)nc1Nc1cccc(-n2nccn2)c1
How it was run: as §1

[8] = compound: NC1(c2ccc(-c3nc4ccn5c(=O)[nH]nc5c4cc3-c3ccccc3)cc2)CCC1
How it was run: as §1

pictilisib = compound: CS(=O)(=O)N1CCN(Cc2cc3nc(-c4cccc5[nH]ncc45)nc(N4CCOCC4)c3s2)CC1 [pictilisib]
How it was run: as §1

tozasertib = compound: Cc1cc(Nc2cc(N3CCN(C)CC3)nc(Sc3ccc(NC(=O)C4CC4)cc3)n2)n[nH]1 [tozasertib]
How it was run: as §1

bafetinib = compound: Cc1ccc(NC(=O)c2ccc(CN3CC[C@H](N(C)C)C3)c(C(F)(F)F)c2)cc1Nc1nccc(-c2cncnc2)n1 [bafetinib]
How it was run: as §1

Measured: log2 fold change

ZBTB40 (UniProt Q9NUA8)
Chain of UniProt Q9NUA8 (Q9NUA8 whole entry, looked up): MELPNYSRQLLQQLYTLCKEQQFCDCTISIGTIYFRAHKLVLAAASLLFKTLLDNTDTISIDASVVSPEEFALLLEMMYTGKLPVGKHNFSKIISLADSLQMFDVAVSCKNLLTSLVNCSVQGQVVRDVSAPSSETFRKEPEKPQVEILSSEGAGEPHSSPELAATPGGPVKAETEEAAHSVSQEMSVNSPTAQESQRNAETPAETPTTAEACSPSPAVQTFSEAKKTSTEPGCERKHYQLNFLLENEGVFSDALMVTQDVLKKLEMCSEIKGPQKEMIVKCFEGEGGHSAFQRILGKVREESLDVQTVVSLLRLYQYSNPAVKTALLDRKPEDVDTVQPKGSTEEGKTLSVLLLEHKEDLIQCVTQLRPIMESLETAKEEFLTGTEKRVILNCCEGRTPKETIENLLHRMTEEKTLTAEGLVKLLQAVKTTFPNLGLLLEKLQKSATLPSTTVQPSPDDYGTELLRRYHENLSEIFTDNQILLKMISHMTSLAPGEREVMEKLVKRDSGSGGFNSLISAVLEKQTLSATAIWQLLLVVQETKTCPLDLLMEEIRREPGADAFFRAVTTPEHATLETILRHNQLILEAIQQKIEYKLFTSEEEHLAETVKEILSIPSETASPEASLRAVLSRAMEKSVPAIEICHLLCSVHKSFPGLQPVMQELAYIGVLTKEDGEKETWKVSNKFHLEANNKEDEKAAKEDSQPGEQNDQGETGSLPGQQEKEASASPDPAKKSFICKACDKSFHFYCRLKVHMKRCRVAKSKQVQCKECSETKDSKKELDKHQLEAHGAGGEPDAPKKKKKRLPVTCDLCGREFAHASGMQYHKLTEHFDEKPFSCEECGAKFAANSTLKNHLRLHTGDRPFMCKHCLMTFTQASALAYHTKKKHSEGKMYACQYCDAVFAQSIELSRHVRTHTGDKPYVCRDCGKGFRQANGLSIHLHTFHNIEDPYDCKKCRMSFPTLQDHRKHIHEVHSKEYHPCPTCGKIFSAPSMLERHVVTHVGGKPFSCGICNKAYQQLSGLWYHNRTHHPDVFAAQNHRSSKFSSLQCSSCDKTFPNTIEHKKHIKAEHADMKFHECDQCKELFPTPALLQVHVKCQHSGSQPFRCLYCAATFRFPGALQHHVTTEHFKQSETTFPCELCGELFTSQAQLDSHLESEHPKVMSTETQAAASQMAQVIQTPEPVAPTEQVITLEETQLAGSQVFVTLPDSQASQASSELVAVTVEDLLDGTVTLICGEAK
inactive: lapatinib 0.022 | crizotinib 0.036 | [1] -0.249 | duvelisib 0.018 | gandotinib 0.219 | doramapimod -0.02 | [2] 0.004 | nilotinib -0.076 | [3] 0.29 | dasatinib -0.024 | [4] 0.086 | [5] -0.051 | quisinostat -0.01 | tipifarnib 0.078 | [6] -0.018 | [7] 0.004 | [8] 0.058

USP22 (UniProt Q9UPT9)
Chain of UniProt Q9UPT9 (Q9UPT9 whole entry, looked up): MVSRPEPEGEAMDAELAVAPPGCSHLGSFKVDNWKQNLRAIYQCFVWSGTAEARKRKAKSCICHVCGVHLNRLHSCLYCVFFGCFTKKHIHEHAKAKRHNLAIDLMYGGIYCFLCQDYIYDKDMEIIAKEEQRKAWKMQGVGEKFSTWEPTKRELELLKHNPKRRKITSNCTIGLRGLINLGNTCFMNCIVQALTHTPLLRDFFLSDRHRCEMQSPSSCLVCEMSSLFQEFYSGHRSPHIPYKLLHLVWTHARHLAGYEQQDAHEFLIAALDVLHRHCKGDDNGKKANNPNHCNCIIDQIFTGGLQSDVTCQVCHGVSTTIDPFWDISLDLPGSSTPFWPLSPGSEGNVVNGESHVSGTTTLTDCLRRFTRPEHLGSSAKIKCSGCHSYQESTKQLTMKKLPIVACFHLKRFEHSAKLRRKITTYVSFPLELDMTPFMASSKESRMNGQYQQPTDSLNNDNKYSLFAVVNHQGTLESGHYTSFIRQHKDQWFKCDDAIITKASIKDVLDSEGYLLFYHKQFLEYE
inactive: pictilisib 0.001 | crizotinib -0.072 | [1] 0.004 | duvelisib -0.006 | gandotinib -0.148 | tozasertib 0.036 | doramapimod -0.029 | bafetinib -0.032 | [2] 0.019 | nilotinib -0.032 | [3] 0.002 | dasatinib 0.022 | [4] 0.037 | [5] 0.028 | quisinostat -0.065 | tipifarnib -0.028 | [6] 0.004 | [8] -0.012

YBEY (UniProt P58557)
Chain of UniProt P58557 (P58557 whole entry, looked up): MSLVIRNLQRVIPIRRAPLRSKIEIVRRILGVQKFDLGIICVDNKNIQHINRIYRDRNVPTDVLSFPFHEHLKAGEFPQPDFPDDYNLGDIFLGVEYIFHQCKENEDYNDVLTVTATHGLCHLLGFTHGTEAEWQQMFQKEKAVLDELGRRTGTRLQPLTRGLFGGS
inactive: duvelisib 0.049 | tozasertib 0.035 | dasatinib 0.067 | [5] -0.083 | [8] 0.044
